Where “and” joins values, the source holds several entries; their conditions need not be identical. Equal values may be shown once. Among all 5,500 compounds or so, about 2,000 (36%) were called active. About 18% were inconclusive and are not listed. No stated cut-off is given here; in the data, active means normalized growth mostly below about 0.91 (no sharp cut-off); inconclusive means no clear call, values can overlap the other calls; inactive means mostly above about 0.92. The list shows a part of the results.
Assay: chemical genetic growth profiling, strain panel (AID 1159580);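 further: tested at 20 µM; growth read once vehicle control cultures reached saturation at 30 °C; 1 = growth at the plate median or of vehicle wells; lower values mean less growth of the strain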
Details: growth OD

Measured: normalized growth

CC(C)C(=O)Nc1ccc([N+](=O)[O-])c(C(F)(F)F)c1
inactive: S. cerevisiae deletion strains, locus YKL009W, strain mrt4, active compounds read low 0.984 | S. cerevisiae deletion strains, locus YKL068W, active compounds read low 0.984 | S. cerevisiae deletion strains, locus YKL085W, strain MDH1 (second series), active compounds read low 0.987 | S. cerevisiae deletion strains, locus YKL085W, strain MDH1, active compounds read low 0.987 | S. cerevisiae deletion strains, locus YKL160W, strain elf1, active compounds read low 1 | S. cerevisiae deletion strains, locus YKL190W, strain CNB1, active compounds read low 0.992 | S. cerevisiae deletion strains, locus YKR026C, strain gcn3, active compounds read low 1.01 | S. cerevisiae deletion strains, locus YKR091W, strain srl3, active compounds read low 1.01 | S. cerevisiae deletion strains, locus YLL001W, strain dnm1, active compounds read low 1.03 | S. cerevisiae deletion strains, locus YLL026W, active compounds read low 1.02 | S. cerevisiae deletion strains, locus YLL041C, strain sdh2, active compounds read low 1.01 | S. cerevisiae deletion strains, locus YLR027C, strain aat2, active compounds read low 1.02 | S. cerevisiae deletion strains, locus YLR039C, strain RIC1, active compounds read low 0.826 | S. cerevisiae deletion strains, locus YLR058C, strain SHM2, active compounds read low 0.99 | S. cerevisiae deletion strains, locus YLR102C, strain apc9, active compounds read low 0.968 | S. cerevisiae deletion strains, locus YLR113W, strain HOG1, active compounds read low 0.93 | S. cerevisiae deletion strains, locus YLR221C, strain rsa3, active compounds read low 1.04 | S. cerevisiae deletion strains, locus YLR258W, strain gsy2, active compounds read low 1.02 | S. cerevisiae deletion strains, locus YLR262C, strain YPT6 (second series), active compounds read low 1.01 | S. cerevisiae deletion strains, locus YLR262C, strain YPT6, active compounds read low 0.899 | S. cerevisiae deletion strains, locus YLR268W, strain sec22, active compounds read low 0.96 | S. cerevisiae deletion strains, locus YLR320W, strain mms22, active compounds read low 1.03 | S. cerevisiae deletion strains, locus YLR330W, strain CHS5, active compounds read low 0.987 | S. cerevisiae deletion strains, locus YLR342W, strain FKS1 (second series), active compounds read low 0.96 | S. cerevisiae deletion strains, locus YLR342W, strain FKS1, active compounds read low 1.01 | S. cerevisiae deletion strains, locus YLR357W, strain rsc2, active compounds read low 1.09 | S. cerevisiae deletion strains, locus YLR370C, strain arc18, active compounds read low 1.03 | S. cerevisiae deletion strains, locus YLR371W, strain rom2, active compounds read low 0.974 | S. cerevisiae deletion strains, locus YLR384C, strain iki3, active compounds read low 1.03 | S. cerevisiae deletion strains, locus YLR418C, strain cdc73, active compounds read low 0.896 | S. cerevisiae deletion strains, locus YML016C, strain PPZ1, active compounds read low 0.981 | S. cerevisiae deletion strains, locus YML032C, strain rad52, active compounds read low 0.974 | S. cerevisiae deletion strains, locus YML120C, strain ndi1, active compounds read low 1.01 | S. cerevisiae deletion strains, locus YML124C, strain tub3, active compounds read low 0.972 | S. cerevisiae deletion strains, locus YMR058W, strain fet3, active compounds read low 1.03 | S. cerevisiae deletion strains, locus YMR078C, strain ctf18, active compounds read low 0.976 | S. cerevisiae deletion strains, locus YMR125W, strain sto1, active compounds read low 1.03 | S. cerevisiae deletion strains, locus YMR129W, active compounds read low 1.02 | S. cerevisiae deletion strains, locus YMR205C, strain PFK2, active compounds read low 1.02 | S. cerevisiae deletion strains, locus YMR223W, strain ubp8, active compounds read low 0.982 | S. cerevisiae deletion strains, locus YMR231W, strain pep5, active compounds read low 1.03 | S. cerevisiae deletion strains, locus YMR263W, strain SAP30, active compounds read low 0.982 and 1 | S. cerevisiae deletion strains, locus YMR307W, strain GAS1, active compounds read low 0.832 | S. cerevisiae deletion strains, locus YNL067W, strain RPL9B, active compounds read low 0.99 | S. cerevisiae deletion strains, locus YNL071W, strain lat1, active compounds read low 1.02 | S. cerevisiae deletion strains, locus YNL128W, strain TEP1, active compounds read low 1.01 | S. cerevisiae deletion strains, locus YNL153C, strain GIM3, active compounds read low 0.99 and 0.977 | S. cerevisiae deletion strains, locus YNL175C, strain NOP13, active compounds read low 0.977 | S. cerevisiae deletion strains, locus YNL183C, strain NPR1, active compounds read low 0.91 | S. cerevisiae deletion strains, locus YNL197C, strain WHI3, active compounds read low 0.968 | S. cerevisiae deletion strains, locus YNL209W, strain ssb2, active compounds read low 1.01 | S. cerevisiae deletion strains, locus YNL224C, strain SQS1, active compounds read low 0.96 | S. cerevisiae deletion strains, locus YNL233W, strain BNI4, active compounds read low 0.955 | S. cerevisiae deletion strains, locus YNL248C, strain rpa49, active compounds read low 1.06 | S. cerevisiae deletion strains, locus YNL250W, strain rad50, active compounds read low 0.989 | S. cerevisiae deletion strains, locus YNL271C, strain bni1, active compounds read low 0.975 | S. cerevisiae deletion strains, locus YNL298W, strain CLA4, active compounds read low 0.978 | S. cerevisiae deletion strains, locus YNL307C, strain MCK1, active compounds read low 0.958 | S. cerevisiae deletion strains, locus YNL322C, strain KRE1 (second series), active compounds read low 1.02 | S. cerevisiae deletion strains, locus YNL322C, strain KRE1, active compounds read low 0.997 and 1.04 | S. cerevisiae deletion strains, locus YNR049C, strain mso1, active compounds read low 1.02 | S. cerevisiae deletion strains, locus YNR052C, strain pop2, active compounds read low 0.978 | S. cerevisiae deletion strains, locus YOL006C, strain TOP1, active compounds read low 0.851 | S. cerevisiae deletion strains, locus YOL012C, strain htz1 1.09 | S. cerevisiae deletion strains, locus YOL147C, strain pex11, active compounds read low 0.978 | S. cerevisiae deletion strains, locus YOR001W, strain rrp6, active compounds read low 1.05 | S. cerevisiae deletion strains, locus YOR061W, strain CKA2, active compounds read low 0.987 | S. cerevisiae deletion strains, locus YOR069W, strain VPS5, active compounds read low 0.99 | S. cerevisiae deletion strains, locus YOR070C, strain gyp1, active compounds read low 1 | S. cerevisiae deletion strains, locus YOR080W, strain dia2, active compounds read low 1.03 | S. cerevisiae deletion strains, locus YOR083W, strain WHI5 (second series), active compounds read low 0.9 | S. cerevisiae deletion strains, locus YOR083W, strain WHI5, active compounds read low 0.999 | S. cerevisiae deletion strains, locus YOR106W, strain vam3, active compounds read low 1.04 | S. cerevisiae deletion strains, locus YOR136W, strain idh2, active compounds read low 0.981 | S. cerevisiae deletion strains, locus YOR144C, strain elg1, active compounds read low 0.966 | S. cerevisiae deletion strains, locus YOR184W, strain ser1, active compounds read low 0.939 | S. cerevisiae deletion strains, locus YOR231W, strain MKK1, active compounds read low 0.952 | S. cerevisiae deletion strains, locus YOR265W, strain rbl2, active compounds read low 1 | S. cerevisiae deletion strains, locus YOR270C, strain vph1, active compounds read low 1.03 | S. cerevisiae deletion strains, locus YOR290C, strain snf2, active compounds read low 1.02 | S. cerevisiae deletion strains, locus YOR316C, strain cot1, active compounds read low 0.977 | S. cerevisiae deletion strains, locus YPL051W, strain arl3, active compounds read low 1 | S. cerevisiae deletion strains, locus YPL055C, strain LGE1, active compounds read low 0.953 and 1.01 | S. cerevisiae deletion strains, locus YPL078C, strain atp4, active compounds read low 1 | S. cerevisiae deletion strains, locus YPL106C, strain sse1, active compounds read low 1.01 | S. cerevisiae deletion strains, locus YPL240C, strain hsp82, active compounds read low 1 | S. cerevisiae deletion strains, locus YPL241C, strain CIN2, active compounds read low 0.985 and 1 | S. cerevisiae deletion strains, locus YPL256C, strain CLN2, active compounds read low 0.991 | S. cerevisiae deletion strains, locus YPR119W, strain clb2, active compounds read low 0.973 | S. cerevisiae deletion strains, locus YPR141C, strain kar3, active compounds read low 0.98 | S. cerevisiae deletion strains, locus YPR163C, strain tif3, active compounds read low 0.987 | S. cerevisiae deletion strains, locus YPR167C, strain met16, active compounds read low 0.984 | S. cerevisiae deletion strains, strain wtn01, active compounds read low 0.954 | S. cerevisiae strains, strain wild type, active compounds read low 0.986
active: S. cerevisiae deletion strains, locus YKR001C, strain vps1, active compounds read low 0.837

Source: PubChem BioAssay AID1159580 (chemical genetic matrix, 2015)
